Assay outcomes as filed in PubChem BioAssay.
esBAF inh: inhibitors of esBAF chromatin remodeling in mouse ES cells | 350,000 compounds, 2% hits | reporter increase, % at 12.5 µM | Bmi1-luciferase knock-in reporter, 24 h; 100% = twice the neutral-well signal | AID 602393; in the data active means activation above about 40%;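 further: a rise in the Bmi1 reporter signal indicates esBAF inhibition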
hgDAF-12 ag: hgDAF-12 agonism, primary luciferase screen | HEK293 GAL4-hgDAF12 UAS-luciferase reporter, agonist luminescence; normalized to butyrate control | activation, % at 6.8 µM | 370,000 compounds, 1.8% hits | AID 687014;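 active means activation above a cutoff set at the mean of all screened compounds plus 3 SD, cut at about 10% in these data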
ssDAF12 agonist: activators of S. stercoralis DAF-12 nuclear receptor. 370,000 compounds, 1% hits. AID 652126. HEK293 ssDAF-12/GRIP1 lit1-tk-luc reporter, luminescence; % of 3 µM dafachronic acid response. activation, % at 6.8 µM;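 active means activation above the mean over all tested compounds plus 3 SD, cut at about 0.9% in these data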
DAX1 inh: blocks DAX1 repression of SF-1 activated StAR promoter; HEK293T StAR-luciferase reporter, SF-1/DAX-1 repression relief; inhibition, % at 6.8 µM; 370,000 compounds, 1.1% hits;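 active means inhibition above the mean over all tested compounds plus 3 SD, cut at about 3.6% in these data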;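 further: higher inhibition means more luminescence from relief of DAX-1 repression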
Wnt act: Wnt/beta-catenin pathway activation; Wnt/beta-catenin reporter cell assay, activator, plate reader; activation, % at 9.35 µM; 300,000 compounds, 1.2% hits; AID 743398; in the data active means activation above about 30%, passing the limit was not always enough
hcDAF-12 act: activators of H. contortus DAF-12 nuclear receptor | 370,000 compounds, 1.4% hits | HEK293 hcDAF-12 lit1-tk-luc reporter, luminescence; 0% DMSO, 100% Δ7-dafachronic acid | activation, % at 6.8 µM;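 active means activation above the mean of all tested compounds plus 3 SD, cut at about 5.5% in these data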
Numbers stand for hits; i = inactive; ? = inconclusive; nt = not tested or not shown. In the library only some 4.2% were active in any assay of this set; here they are far more common.

SMILES | esBAF inh | hgDAF-12 ag | ssDAF12 agonist | DAX1 inh | Wnt act | hcDAF-12 act
CN(C)/C=N/c1sc2c(c1C#N)CCCCC2 | 54.5 | i | i | i | i | i
COc1ccccc1C(=O)Nc1cc(-c2ccc(C)cc2)no1 | i | 12 | 1.0 | i | i | i
O=C(Nc1nc(-c2ccccc2)cs1)c1cccc([N+](=O)[O-])c1 | 61 | i | i | i | nt | i
Cc1cc(-c2onc(C)c2C(N)=O)no1 | i | i | i | i | 38 | i
CC(=O)c1cccc(NC(=O)c2cccc(S(=O)(=O)N(C)C)c2)c1 | i | i | i | i | i | i
COc1ccc(NC(=O)Nc2ccc3c(c2)C(=O)N([C@@H](C)CO)C[C@@H](C)[C@@H](CN(C)Cc2ccc(C(=O)O)cc2)OCCCC[C@@H](C)O3)cc1 | i | nt | nt | nt | nt | nt
COc1ccc(NC(=O)Nc2ccc3c(c2)[C@@H]2C[C@H](CC(=O)NCc4ccccn4)O[C@@H](CO)[C@@H]2O3)cc1 | i | nt | nt | nt | nt | nt
CC(c1c[nH]c2ccccc12)c1c[nH]c2ccc(Br)cc12 (stereo not given) | nt | i | i | i | nt | 5.6
CC(=Cc1ccccc1)C=C1SC(=S)N(CCCC(=O)Nc2ccc(C(=O)O)cc2)C1=O | i | i | i | 4.2 | i | i
CCOc1ccc(C(=O)Nc2c(C(=O)N3CCC(N4CCCCC4)CC3)oc3ccccc23)cc1 | i | i | i | 4.0 | i | i
C[C@H]1CN([C@@H](C)CO)C(=O)c2cccc(NS(=O)(=O)c3cccs3)c2O[C@@H]1CN(C)CC1CC1 | i | nt | nt | nt | nt | nt
CC(C(=O)N1CCOCC1)N1C(=O)c2cccc3cccc(c23)C1=O (stereo not given) | nt | i | i | i | 33 | i
C[C@H]1CN([C@@H](C)CO)C(=O)c2cccc(NC(=O)C3CC3)c2O[C@@H]1CN(C)C(=O)Nc1cccc2ccccc12 | i | nt | nt | nt | nt | nt
N#CC1(c2ccc(NC(=O)c3ccccc3)cc2)CCCC1 | i | nt | nt | nt | nt | nt
COc1ccc(S(=O)(=O)N2CCN(C(=O)CN3C(=O)NC(C)(c4ccc5ccccc5c4)C3=O)CC2)cc1 (stereo not given) | i | i | i | i | i | i
CCCNC(=O)N(C)C[C@@H]1Oc2cc(-c3ccncc3)ccc2S(=O)(=O)N([C@@H](C)CO)C[C@H]1C | i | nt | nt | nt | nt | nt
CC1CCN(c2c(NCc3ccc(C(=O)N4c5ccccc5CC4C)cc3)c(=O)c2=O)CC1 (stereo not given) | i | i | 1.1 | i | i | i
Cc1cc(NC(=O)c2cc(-c3ccc(C)s3)nc3ccccc23)no1 | i | i | 1.7 | i | i | i
CCCCCn1nc(C)c(/C=N/NC(=O)c2ccoc2C)c1C | 62.4 | 12.6 | i | 3.6 | nt | i
Cc1ccccc1/C=N/Nc1nc2ccccc2[nH]1 | nt | i | i | i | i | i
CC=Cc1ccc2n(c1=O)C[C@H]1[C@H](CO)[C@@H](C(=O)NCCC)N(CC3CCOCC3)[C@@H]21 (mixture of isomers) | i | nt | nt | nt | nt | nt
CCCNC(=O)Nc1ccc2c(c1)OC[C@@H](C)N(C(=O)c1ccccc1F)C[C@@H](C)[C@@H](OC)CN(C)C2=O | i | nt | nt | nt | nt | nt
COc1cccc2cc(-c3cn4ccc(C)cc4n3)c(=O)oc12 | 105 | i | i | i | nt | i
COc1cc(OC)c(OC)cc1C=Cc1ccc2ccccc2n1 | nt | i | i | i | i | i
C[C@@H]1CCCCO[C@H](CN(C)CC2CCCCC2)[C@H](C)CN([C@@H](C)CO)C(=O)c2cc(NC(=O)Nc3ccc4c(c3)OCO4)ccc2O1 | i | nt | nt | nt | nt | nt
SMILES | esBAF inh | hgDAF-12 ag | ssDAF12 agonist | DAX1 inh | Wnt act | hcDAF-12 act
CC(C)=CC(=O)Nc1ccc(OCc2ccccc2)cc1 | 50 | i | i | i | 41 | i
Cc1csc2ncc(C(=O)Nc3cccc(C(F)(F)F)c3)c(=O)n12 | i | i | i | i | i | i
CCOc1ccccc1NC(=O)CN1C(=O)C(C)SC(C)C1=O (stereo not given) | nt | i | i | i | 39.0 | i
CCn1c(C(C)NC(C)=O)nc2ccccc21 (stereo not given) | i | 12.2 | i | i | ? | i
O=C(CCc1ccccc1)Nc1ccccc1F | nt | 11.7 | i | 3.7 | nt | i
O=C(c1ccccc1)c1ccc2nc[nH]c2c1 | nt | i | i | i | i | 6.3
O=C1Nc2ccccc2S/C1=C/c1cccs1 | nt | i | 1.3 | i | 34 | i
Cc1ccc(-n2c(C)cc(C(=O)COC(=O)c3c(C)noc3C)c2C)cc1 | i | i | i | i | 51 | i
CCOc1ccccc1N(CC(=O)Nc1ccc(OC)cc1OC)S(=O)(=O)c1ccccc1 | i | i | i | i | i | i
O=C(Cc1ccccc1[N+](=O)[O-])NC1CCN(Cc2ccccc2)CC1 | i | i | 1.5 | i | i | i
COc1cccc(NC(=S)Nc2cc(C)cc(C)n2)c1 | ? | i | 1.7 | i | 54.4 | i
CCCNC(=O)C[C@H]1CC[C@@H]2[C@H](COc3ccc(NC(=O)COC)cc3C(=O)N2C)O1 | i | nt | nt | nt | nt | nt
CO[C@H]1CN(C)C(=O)c2cc(NC(=O)C3CC3)ccc2OC[C@H](C)N(C(C)=O)C[C@@H]1C | i | nt | nt | nt | nt | nt
Cc1ccc(NC(=O)CN2CCC(NC(=O)Cc3ccccc3)CC2)c(C)c1 | i | i | 1.2 | i | i | i
CCc1ccc(NC(=O)c2ccccc2Br)cc1 | nt | 12.0 | i | i | i | i
CCCNC(=O)c1n[nH]c(=O)c2ccccc12 | i | i | i | i | nt | i
CC(C)OCCCNC(=S)NNC(=O)c1ccc(Cl)c(Cl)c1 | nt | 11 | i | i | i | i
C[C@H](CO)N1C[C@H](C)[C@H](CN(C)S(=O)(=O)c2ccccc2)OCCCC[C@H](C)Oc2ccc(NC(=O)Nc3ccc(F)cc3)cc2C1=O | i | nt | nt | nt | nt | nt
CO[C@@H]1CN(C)C(=O)c2ccc(NC(=O)C3CC3)cc2OC[C@H](C)N(CCc2ccccc2)C[C@@H]1C | i | nt | nt | nt | nt | nt
Cc1ccc(-c2cc(C(F)F)n3ncc(C(=O)N4CCCCC4c4cccnc4)c3n2)cc1 (stereo not given) | nt | i | i | i | i | 5.7
CN(C)CCCNc1ncnc2scc(-c3ccccc3)c12 | nt | i | i | i | 40 | i
CCn1c(SCC(=O)Nc2cccc(NC(C)=O)c2)nc2c([nH]c3ccccc32)c1=O | i | i | 1.1 | i | i | i
O=C(NCCc1ccccc1)c1ccccc1NC(=O)C1CCCO1 (stereo not given) | nt | 10.8 | i | 4.3 | i | 5.6
Cc1noc(C)c1S(=O)(=O)N(C)C[C@@H]1OCCCC[C@H](C)Oc2ccc(NS(=O)(=O)c3ccccc3)cc2C(=O)N([C@@H](C)CO)C[C@H]1C | i | nt | nt | nt | nt | nt
CC(C)OC(=O)Cc1nc2sc(-c3ccccc3)cc2c(=O)[nH]1 | 49.1 | i | i | i | i | i
